TAR Tat displ – HIV-1 TAR-Tat binding disruption; HIV-1 TAR RNA, Tat peptide displacement FRET; active compounds read high; z-score (no concentration beside the values); 100,000 compounds, 0.6% hits; active = z-score of 3 or more in at least 2 runs
CDC25B CDK2 inh – human CDC25B-CDK2/CyclinA binding inhibition | P30305+P24941 | HTRF CDC25B-CDK2/CyclinA binding, anti-His/anti-Flag; active compounds read high | z-score (no concentration beside the values) | 94,000 compounds, 0.72% hits; in the data active = z-score above about 3.2
Numbers stand for hits; – = inactive; · = no result given; ! = not confirmed by another sample. In the library only some 0.93% were active in any assay of this set; here they are far more common.

SMILES | TAR Tat displ | CDC25B CDK2 inh
CCC(C)Cn1c(C)c2c(=O)n(-c3nc4ccccc4s3)[nH]c2cc1=O (stereo not given) | – | –
CCN(CC)Cc1ccc(O)c2ncccc12 | – | 13.1
O=C(O)Cn1ncn2c(c(-n3cccc3)c3c4c(sc32)CCCC4)c1=O | – | –
O=C1Cc2cc(S(=O)(=O)NCc3ccccc3)ccc2N1 | – | ·
Cc1sc2c(c1C)c(=O)n(-c1ccc(Cl)cc1)c(=O)n2Cc1cc(=O)n2cc(Cl)ccc2n1 | – | –
Cc1ccc2c(c1)NC(c1cccnc1)=NC(c1ccncc1)=N2 | – | –
O=C(O)c1ccc([C@@H]2Nc3c(F)cccc3[C@@H]3C=CC[C@@H]32)cc1 | 9.39 | –
CCN1CCN(C(=O)c2c(C)oc3c2cc(OC(C)=O)c2ccccc23)CC1 | – | 7.69
CN(Cc1ccccc1)c1ncnc2c1sc1nc3c(cc12)COC(C)(C)C3 | – | ·
COc1ccc(C2CC(=O)N3CN(Cc4ccco4)CSC3=C2C#N)c(OC)c1 (stereo not given) | – | 5.9
c1ccc(C2Nc3cccc4cccc(c34)N2)cc1 | 10.3 | –
Cc1nc(-c2cccc(F)c2)sc1CCNS(=O)(=O)c1ccccc1F | – | ·
Oc1ccc(Cl)cc1Cc1cc(Cl)ccc1O | – | ·
CN(CC(=O)Nc1cccc(F)c1)S(=O)(=O)c1ccc2c(c1)CCC(=O)N2 | · | –
CCc1cc2c(cc3c(=O)n(CC(=O)NCc4ccco4)nc(CC)n32)s1 | – | –
O=C(NCCN1CCCC1)C1=Cc2sc3c(c2CS1)CCCC3 | – | ·
Cc1ccc(Nc2c(-c3ccc4c(c3)OCC(=O)N4)c(=O)c2=O)cc1N(C)C | – | ·
O=C(NCCCN1CCN(c2ccccc2)CC1)Nc1ccc(F)cc1F | – | –
CNC(=O)C(C)n1sc2ccccc2c1=O (stereo not given) | – | –
COC(=O)C(C)n1cnc2c(oc3ccccc32)c1=O (stereo not given) | – | ·
Cn1c(=O)n(Cc2ccccc2Cl)c(=O)c2c1nc1n2CCN1Cc1ccco1 | · | –
O=C(O)c1cc2ccccc2nc1-c1ccco1 | 34.6 | –
Cc1cc(C)c2nc(C)cc(Nc3ccc(N(C)C)cc3)c2c1 | – | –
CSc1nc(N)nc2sc3c(O)cc(=O)[nH]c3c12 | 11.1 | –
O=C1COc2cc(-c3c(N4CCCCC4)c(=O)c3=O)ccc2N1 | – | ·
SMILES | TAR Tat displ | CDC25B CDK2 inh
COc1cc(NC(=O)COCc2cc(-c3cccs3)on2)c(OC)cc1Cl | – | ·
Clc1ccccc1-c1ccc(-c2nn3c(-c4ccco4)nnc3s2)o1 | – | 15
COc1ccc(S(=O)(=O)NCc2nc(-c3ccc(Cl)cc3)no2)cc1 | – | –
CC(C)Cn1cc(NC(=O)NC2CCCCC2)c2ccccc2c1=O | – | ·
COc1ccc(C2=NC(c3ccccc3)=Nc3ccc(F)cc3N2)cc1OC | – | –
CC1CCCCN1CCNC(=O)CCCn1c(=O)c2cccn2c2cccnc21 (stereo not given) | – | ·
COc1ccc(S(=O)(=O)c2c(C(=O)c3ccc(C)cc3)cnc3cc4c(cc23)OCO4)cc1 | – | –
C=CCOc1ccc(C2CC(=O)Nc3c2c(C)nn3-c2nncc(-c3ccc(F)cc3)n2)cc1 (stereo not given) | 15.8 | –
N#Cc1nc(/C=C/c2cccs2)oc1N1CCNCC1 | – | 9.3
O=C(O)c1ccc2c(c1)[C@@H]1C=CC[C@@H]1[C@H](c1ccccn1)N2 | · | 6.04
CC(CC(=O)NCc1ccco1)CC1=NS(=O)(=O)c2ccccc2N1 (stereo not given) | 9.47 | ·
COc1ccc(O)c(C2Nc3ccccc3-n3c(-c4ccccc4)c4c(=O)n(C)c(=O)n(C)c4c32)c1 (stereo not given) | – | –
C[C@](N)(Cc1ccc(O)c(O)c1)C(=O)O | 26 | –
O=C(NCC1CCCO1)c1cccc(N2C(=O)c3ccc([N+](=O)[O-])cc3C2=O)c1 (stereo not given) | · | 3.46
CCCCCCn1c(CN2CCN(c3ccccc3F)CC2)nc2c1c(=O)n(C)c(=O)n2C | – | –
COC(=O)C(NC(=O)CCc1c(C)nc2c(c1C)c(=O)n(C)c(=O)n2C)C(C)C (stereo not given) | – | –
Cn1c(=O)n(C)c2cc(N3CCCC3)c(NC(=O)c3sc4ccccc4c3Cl)cc21 | – | –
O=C(CCc1nc2sc3c(c2c(=O)[nH]1)CCCCC3)N1CCN(Cc2ccc3c(c2)OCO3)CC1 | 10.5 | ·
Cc1ccc(/C=C/c2nn3c(-c4ccncc4)nnc3s2)cc1 | – | –
COc1ccc(Nc2nc(N)c3ccccc3n2)cc1 | – | –
CCCCOC(=O)c1c(N)n(-c2ccc(OC)cc2)c2nc3ccccc3nc12 | – | 11
CC1CC(C)CN(C(=O)CSC2=Nc3ccccc3C3=NC(Cc4c[nH]c5ccccc45)C(=O)N23)C1 (stereo not given) | 5.37 | ·
O=C(CSc1ccsc1[N+](=O)[O-])Nc1ccc(Br)cc1F | 13 | –
COc1cccc(C=Nc2ccccc2SCCC#N)c1O | · | 6.9
Cc1cc2c(cc3c(SCC(=O)NCc4ccco4)nncn32)o1 | 27.4 | ·
SMILES | TAR Tat displ | CDC25B CDK2 inh
CCCCCOC(=O)C1=C(C)Nc2nnnn2C1c1ccccc1 (stereo not given) | – | ·
Cc1cccc(Nc2nn3c(=O)c4cc5c(cc4nc3s2)OCO5)c1 | 13.1 | ·
COc1ccc(N=Nc2ccc(OC)c(OC)c2)cc1OC | · | –
O=C(Cn1ncn2c(cc3sccc32)c1=O)NC1CC1 | · | –
O=C(O)CN(CC(=O)O)CC(=O)O | · | 3.6
CCc1ccc(N2CSC3=C(C#N)C(c4cccs4)CC(=O)N3C2)cc1 (stereo not given) | – | 6.22
O=C1C[C@@H](c2ccc(O)c(O)c2)Oc2cc(O[C@H]3O[C@@H](CO)[C@H](O)[C@@H](O)[C@@H]3O)cc(O)c21 | – | ·
COc1ccc(/C=C(\C#N)C(N)=S)cc1 | · | –
CCOC(=O)C1=CS/C(=C2/C(=S)C(C)(C)Nc3cc(C)ccc32)S1 | – | –
CC(C)NC(=O)c1ccc2c(c1)CCN2S(C)(=O)=O | – | –
Cc1nc2ccccc2c2c1C(=O)N(CC1CCCO1)C2=O (stereo not given) | – | 7.4
COc1ccc(-c2noc(COc3ccc(Br)cc3)n2)cc1 | – | –
Cn1c(C(=O)N2CCN(C(=O)c3ccco3)CC2)cc2c(=O)n(C)c3ccccc3c21 | – | –
CC(C)CCNC(=O)CC(C)(C)CC1=NS(=O)(=O)c2ccccc2N1 | – | ·
C=CC[n+]1ccc(/C=C2\Sc3ccccc3N2C)cc1 | – | –
O=S(=O)(c1ccc(Cl)cc1)N1CCCC(c2nc(-c3cccs3)no2)C1 (stereo not given) | – | ·
Cc1oc(-c2cccc(Cl)c2)nc1CN1CCN(S(=O)(=O)c2cccc3nsnc23)CC1 | – | ·
COC(=O)c1cc(=O)c(O)c2c(O)c(O)ccc2c1 | 25 | ·
CC1=C(c2ccccc2)S(=O)(=O)NC1=NCCCN1CCN(C2CCCCC2)CC1 | – | –
Cn1c(=O)[nH]c2nnc(-c3cccnc3)nc2c1=O | – | –
COc1ccc(NC(=O)CSc2nc(-c3cccs3)nc3cc(=O)[nH]n23)cc1 | 14 | ·
CCN1CCN(C(=O)c2c(C)oc3ncnc(N4CCCCC4)c23)CC1 | – | ·
CCOc1ccc(NC(=O)N2CCCn3nc(-c4cccn4C)cc32)cc1 | – | ·
CC1CCCCN1C(=O)CSc1nnc(-c2ccncc2)o1 (stereo not given) | – | –
